Screens: PubChem BioAssay, National Center for Advancing Translational Sciences (NCATS)
HT1080-NT tox = kills 2HG-producing HT-1080-NT fibrosarcoma cells | HT-1080-NT fibrosarcoma viability, CellTiter-Glo ATP luminescence, 48 h | Potency, µM (top dose mostly 46.1 µM), for the others: at the top dose activity, negative = less viability, hits mostly cytotoxic | 360,000 tested, 1.6% active | AID 686970;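 also: NT is the 2HG producing partner of a matched IDH1 knockdown line; 0% = DMSO-treated cells and -100% = media-only wells without cells; nearly all actives have a fitted effect of over 55% in size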
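Compounds were tested in concentration-response format on HT-1080-NT cells for 48 hours at 37 degrees C. Cell viability came from CellTiter-Glo luminescence; curves were classified by r2, response magnitude and activity.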
KB-3-1 cytotox = KB-3-1 parental cell cytotoxicity; 400,000 tested, 1.4% active; AID 1347075; KB-3-1 viability, CellTiter-Glo ATP luminescence, 72 h; Potency, µM (titrated, usually from 46.1 µM), actives largely listed as cytotoxic; also: nearly all actives have a fitted effect of over 60% in size
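Cytotoxicity measured as CellTiter-Glo luminescence after 72 h at 37 C. Compound titrations were pinned onto drug-naive KB-3-1 parental adenocarcinoma cells grown in DMEM with 10% FBS, and normalized data fitted to concentration-response curves.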
HT1080 IDH1KD tx = kills HT-1080 cells with IDH1 knockdown; Potency, µM (top dose mostly 46.1 µM), for the others: at the highest dose activity, negative = toxicity, hits mostly cytotoxic; HT-1080 IDH1 knockdown viability, ATP luminescence, 48 h; AID 686971; 360,000 tested, 2% active;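 also: 0% = DMSO wells and -100% = cell-free medium wells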
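Luminescent ATP read-out (CellTiter-Glo, 10 min at room temperature) after 48 h compound exposure at 37 °C gave viability of IDH1-knockdown HT-1080 cells. Activity was normalised to DMSO and cell-free wells, then fitted as concentration-response curves.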
TDP1 cell noCPT = qHTS for Inhibitors of human tyrosyl-DNA phosphodiesterase 1 (TDP1): qHTS in cells in absence of CPT; 420,000 tested, 15% active; DT40 Tdp1-/- hTDP1 cells, no CPT, ATP luminescence, 48 h; Potency, µM (doses to about 46.2 µM), inactives show top-dose activity change, negative = growth inhibition, most hits filed as inhibitors; also: nearly all actives have a fitted effect of over 55% in size
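Growth kinetics read by CellTiter-Glo luminescence after ≥48 hr at 37 °C. Cells: DT40 Tdp1-/- stably carrying human TDP1, 400 per well, compound exposure in the absence of CPT (DMSO vehicle).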
TDP1 cell CPT = DT40-hTDP1 cell growth loss with CPT; 420,000 tested, 12% active; AID 686979; Potency, µM (series often up to 46.2 µM), without a hit: top-dose activity change, negative = growth inhibition, actives largely listed as inhibitors; chicken DT40 Tdp1-/-;hTDP1 cells + 20 nM CPT, ATP luminescence, 48 h; also: nearly all actives have a fitted effect of over 55% in size
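Cell growth measured by CellTiter-Glo luminescence after a minimum 48 h, 37 C compound exposure with 20 nM CPT in Tdp1-knockout DT40 cells stably expressing hTDP1, seeded 400/well; qHTS titration format.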
KB-V1 cytotox = kills drug-selected multidrug resistant KB-V1 cells. Potency, µM (titrated, usually from 46.1 µM), usual class: cytotoxic. KB-V1 MDR cells viability, CellTiter-Glo, 72 h. 400,000 tested, 3.4% active; also: nearly all actives have a fitted effect of over 60% in size
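Potencies derive from concentration-effect curves fitted to normalized luminescence (CellTiter-Glo) of KB-V1 cells treated for 72 h at 37 degrees C in phenol-red-free DMEM containing 10% FBS.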
Starred values were filed as active, the others as inactive. Rows were chosen to be rich in hits. Some 19% of all compounds tested hit in one or more screens of this group. Calls follow the shape of the dose curve; as a rule, active = well fitted curve in the direction sought with a large enough effect; inconclusive = small, poorly fitted or top-dose-only effect, or another doubt; inactive = no such curve, though single readings can be large; an effect the other way counts as inactive or inconclusive. Unless noted, % is scaled to controls: 0 for no effect and ±100 for the full control effect; potency is read from the fitted curve at half-maximal effect.

For COc1cc(CCC(=O)N2CCN(c3ncccn3)CC2)cc(OC)c1OC the results were HT1080-NT tox -8%, KB-3-1 cytotox inactive, HT1080 IDH1KD tx -1%, TDP1 cell noCPT 7%, TDP1 cell CPT 8% and KB-V1 cytotox inactive.
CC(C)CCNc1nc(Nc2ccccc2)c2cnn(C)c2n1 was read as TDP1 cell noCPT 23µM* and TDP1 cell CPT 23µM*.
For COc1ccccc1C1N=C(Nc2nc3ccccc3o2)NC2=C1C(=O)CC(C)(C)C2 (stereo unspecified) the results were KB-3-1 cytotox inactive, TDP1 cell noCPT inconclusive, TDP1 cell CPT inconclusive and KB-V1 cytotox inconclusive.
`O=C(CCS(=O)(=O)c1nc(-c2cccs2)cc(C(F)(F)F)n1)Nc1cccc(O)c1` gave TDP1 cell noCPT 5.2µM* and TDP1 cell CPT 2.3µM*.
For Cc1ccccc1-c1nc(CN2CCC(C(=O)N3CCC(C(N)=O)CC3)CC2)c(C)o1 the results were HT1080-NT tox 15%, KB-3-1 cytotox inactive, HT1080 IDH1KD tx 0%, TDP1 cell noCPT -1%, TDP1 cell CPT 18% and KB-V1 cytotox inactive.
For Cc1cnc(CNc2nc(-c3ccccc3Cl)nc3ccccc23)cn1 the results were TDP1 cell noCPT -14% and TDP1 cell CPT -15%.
Cn1c(=O)c(C(=O)NNC(=O)c2ccccc2Br)c(O)c2ccccc21 was read as HT1080-NT tox -24%, KB-3-1 cytotox inconclusive, HT1080 IDH1KD tx -21%, TDP1 cell noCPT inconclusive, TDP1 cell CPT inconclusive and KB-V1 cytotox inconclusive.
COc1ccc(C2CC(c3ccccc3)=NN2C(=O)COC(=O)c2cccc(O)c2)cc1 (stereo unspecified) was read as HT1080-NT tox inconclusive, KB-3-1 cytotox inactive, HT1080 IDH1KD tx inconclusive, TDP1 cell noCPT inconclusive, TDP1 cell CPT inconclusive and KB-V1 cytotox inconclusive.
`Cc1cccc(-n2cnc3c(sc4nc(N5CCOCC5)c5c(c43)CCCC5)c2=O)c1` gave HT1080-NT tox -16%, KB-3-1 cytotox inactive, HT1080 IDH1KD tx -25%, TDP1 cell noCPT 21µM*, TDP1 cell CPT inconclusive and KB-V1 cytotox inconclusive.
For CCOC(=O)COC(=O)c1ccc(Oc2cc(C)nc(SC)n2)cc1 the results were HT1080-NT tox 0%, KB-3-1 cytotox inactive, HT1080 IDH1KD tx -1%, TDP1 cell noCPT -4%, TDP1 cell CPT 22% and KB-V1 cytotox inactive.
`O=C(COc1ccc(Cl)c(Cl)c1)NN1C(=O)C2C(C1=O)C1C=CC2C12CC2` (stereo unspecified) gave HT1080-NT tox -1%, KB-3-1 cytotox inactive, HT1080 IDH1KD tx -1%, TDP1 cell noCPT 18µM*, TDP1 cell CPT -19% and KB-V1 cytotox inactive.
Screening CC1=C(C(=O)Nc2ccc(F)cc2F)C2(CCCCCC2)OC1=O returned KB-3-1 cytotox inconclusive, TDP1 cell noCPT -20%, TDP1 cell CPT -13% and KB-V1 cytotox inactive.
O=C(O)Cn1cc(/C=C/[N+](=O)[O-])c2ccccc21 was read as HT1080-NT tox -1%, KB-3-1 cytotox inactive, HT1080 IDH1KD tx 1%, TDP1 cell noCPT -9%, TDP1 cell CPT -1% and KB-V1 cytotox inconclusive.
Screening CC(C)CC1CCCCC1OC(=O)C[N+]1(C)CCCCC1 (stereo unspecified) returned HT1080-NT tox -4%, KB-3-1 cytotox inactive, HT1080 IDH1KD tx 0%, TDP1 cell noCPT 10µM*, TDP1 cell CPT inconclusive and KB-V1 cytotox inactive.
Cc1ccc(C(=O)Nc2cccc(S(=O)(=O)N3CCCCC3)c2)cc1[N+](=O)[O-] was read as HT1080-NT tox -5%, KB-3-1 cytotox 21µM*, HT1080 IDH1KD tx -23%, TDP1 cell noCPT inconclusive, TDP1 cell CPT 16µM* and KB-V1 cytotox inconclusive.
CC(C)(C)c1ccc(C(=O)NCCCN2CCN(CCCNC(=O)c3ccc(C(C)(C)C)cc3)CC2)cc1 was read as HT1080-NT tox 18µM*, KB-3-1 cytotox inconclusive, HT1080 IDH1KD tx inconclusive, TDP1 cell noCPT 9.2µM*, TDP1 cell CPT 9.2µM* and KB-V1 cytotox 18µM*.
Screening OCCNc1nc(NCCC2=CCCCC2)nc(N2CCOCC2)n1 returned HT1080-NT tox -1%, KB-3-1 cytotox inactive, HT1080 IDH1KD tx -13%, TDP1 cell noCPT 21µM*, TDP1 cell CPT 21µM* and KB-V1 cytotox inactive.
Screening Cc1ccc(-c2nc(CN3CCCC(C(=O)N4CCOCC4)C3)c(C)o2)cc1 (stereo unspecified) returned HT1080-NT tox -13%, KB-3-1 cytotox inactive, HT1080 IDH1KD tx -2%, TDP1 cell noCPT -16%, TDP1 cell CPT -25% and KB-V1 cytotox inactive.
Screening COc1ccc(-c2cc(C(=O)N(C)Cc3cccc(OC)c3OC)c3ccccc3n2)cc1OC returned HT1080-NT tox -22%, KB-3-1 cytotox inactive, HT1080 IDH1KD tx -26%, TDP1 cell noCPT 15µM*, TDP1 cell CPT 21µM* and KB-V1 cytotox inactive.
`N#CN=C1SCCS1` gave HT1080-NT tox 0%, KB-3-1 cytotox inactive, HT1080 IDH1KD tx 1%, TDP1 cell noCPT 15µM*, TDP1 cell CPT 9.2µM* and KB-V1 cytotox inactive.
Screening O=C(Nc1ccc2c(c1)OCCO2)C1CCN(c2cnccn2)CC1 returned HT1080-NT tox -1%, KB-3-1 cytotox inactive, HT1080 IDH1KD tx 1%, TDP1 cell noCPT inconclusive, TDP1 cell CPT -8% and KB-V1 cytotox inconclusive.
c1ccc(CN2CCN(C(c3ccccc3)c3nnnn3Cc3ccccc3)CC2)cc1 (stereo unspecified) was read as HT1080-NT tox -1%, KB-3-1 cytotox inactive, HT1080 IDH1KD tx -7%, TDP1 cell noCPT 18µM*, TDP1 cell CPT inconclusive and KB-V1 cytotox inconclusive.
`CC(C)c1ccc(NC(=S)N2CCCC(c3ccc(F)cc3)=N2)cc1` gave HT1080-NT tox -4%, KB-3-1 cytotox inactive, HT1080 IDH1KD tx -1%, TDP1 cell noCPT 29µM*, TDP1 cell CPT inconclusive and KB-V1 cytotox inactive.
`COc1ccccc1NC(=O)CCSCCC(=O)Nc1ccccc1OC` gave HT1080-NT tox 5%, KB-3-1 cytotox inactive, HT1080 IDH1KD tx 12%, TDP1 cell noCPT inconclusive, TDP1 cell CPT 7% and KB-V1 cytotox inactive.
For COc1ccc(-c2nc(S(=O)(=O)c3ccccc3)c(N3CCC(C)CC3)o2)cc1 the results were KB-3-1 cytotox inactive, TDP1 cell noCPT 12µM*, TDP1 cell CPT 21µM* and KB-V1 cytotox inactive.
